# Source: PubChem BioAssay (Tox21)
# “And” between values parts separate entries of the source, which are not always exact repeats. Equal values may be shown once. Inconclusive results are not listed. The source holds several records for some structures; these can differ, active in one and inactive in another. The source made the active and inactive calls. Calls follow the shape of the dose curve; as a rule, active = well fitted inhibition curve with a large enough effect in the repeat runs; inconclusive = weak or mixed curves; inactive = no such curve, though single readings can be large or run the other way.
# Target: Cytochrome P450 2C9 (Homo sapiens) (UniProt P11712)
# Assay: Cytochrome P450 Family 2 Subfamily C Member 9 (CYP2C9) small molecule antagonists: luciferase reporter qHTS assay (AID 1671198); also: nearly all actives have a fitted effect of over 50% in size
# Conditions: P450-Glo CYP2C9 enzyme assay, luciferin luminescence; series mostly up to 115 µM
# Text: U.S. Tox21 Program National Center for Advancing Translational Sciences [NCATS] U.S. Environmental Protection Agency [EPA] National Institutes of Environmental Health Sciences [NIEHS] National Toxicology Program [NTP] U.S. Food and Drug Administration [FDA] Tox21 Assay Overview: Cytochrome P450 (CYP) enzymes are membrane-bound hemeproteins that play a key role in metabolism of drugs and xenobiotics. Evaluation of the effect of chemicals on CYP isozymes is useful to minimize the adverse drug reactions and toxicities in drug development process. Tox21 chemicals were tested for their effect on CYP enzyme activities by using P450-Glo (TM) screening systems (Promega Corporation, Madison, WI). These systems provide a luminescent method containing proluciferin substrates and are converted to luciferin products by CYP isozymes. The luciferin products formed are detected with a luciferin detection reagent, and the amount of light produced is proportional to CYP activity. P450-Glo (TM) CYP2C9 screening system (Catalog. No. V9790) was used to detect the compounds that interfere in CYP2C9 activity.
# Tox21 Assay Protocol Summary: Two ul of enzyme-substrate mix was dispensed into medium binding white/solid 1536-well plates (Greiner Bio-One North America Inc., Monroe, NC) using a BioRaptr Flying Reagent Dispenser (FRD, Beckman Coulter, Brea, CA). […] The assay plates were incubated at room temperature for 10 min. Then 2 ul of NADPH regeneration solution was added to each well of the assay plates using an FRD and incubated at 37C for 1 h. The reaction was stopped by adding 4 ul of detection reagent using an FRD and after 20 min incubation at room temperature the luminescence signal was measured using a ViewLux plate reader (Perkin Elmer, Shelton, CT). Data were expressed as relative luminescence units.
# Potency is read from the fitted curve at half-maximal effect.
# Cytochrome P450 2C9 (Homo sapiens), sequence (P11712 whole entry, looked up): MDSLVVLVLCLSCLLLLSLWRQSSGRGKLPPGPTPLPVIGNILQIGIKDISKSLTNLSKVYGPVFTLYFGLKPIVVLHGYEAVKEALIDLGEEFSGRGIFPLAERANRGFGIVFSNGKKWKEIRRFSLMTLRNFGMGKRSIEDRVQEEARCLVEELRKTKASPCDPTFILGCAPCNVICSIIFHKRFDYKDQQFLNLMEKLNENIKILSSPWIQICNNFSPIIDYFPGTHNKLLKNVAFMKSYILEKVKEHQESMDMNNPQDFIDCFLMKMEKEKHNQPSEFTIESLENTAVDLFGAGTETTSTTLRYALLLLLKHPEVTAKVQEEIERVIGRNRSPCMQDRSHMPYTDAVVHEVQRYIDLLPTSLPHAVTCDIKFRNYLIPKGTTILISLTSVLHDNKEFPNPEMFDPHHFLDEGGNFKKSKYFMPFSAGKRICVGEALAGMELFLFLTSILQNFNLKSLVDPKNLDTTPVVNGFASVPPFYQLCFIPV
row,SMILES,Potency
1,CCCCCCOC(=O)c1ccccc1C(=O)OCCCCCC,25.7 µM (active) and 7.96 µM (active)
2,CCCCCCCCOC(=O)c1ccccc1C(=O)OCCCCCCCC,14.2 µM (active)
3,CCOCN(C(=O)CCl)c1c(C)cccc1CC,30 µM (active) and 39.9 µM (active)
4,COP(=S)(OC)Oc1cc(Cl)c(Cl)cc1Cl,9.95 µM (active) and 7.76 µM (active)
5,C=CCc1ccc2c(c1)OCO2,inactive
6,CCCCC(CC)COC(=O)Cl (stereo not given),inactive
7,Nc1cccnc1,inactive
8,Cc1ccccc1[N+](=O)[O-],inactive
9,O=[N+]([O-])c1cccc2ccccc12,inactive
10,CNC(=O)N(C)c1nnc(C(C)(C)C)s1,inactive
11,C=C(C)C(=O)OCC1CO1 (stereo not given),inactive
12,CCCCCCCCC(=O)NCc1ccc(O)c(OC)c1,2.52 µM (active) and 2.45 µM (active)
13,N#Cc1cc(Br)c(O)c(Br)c1,20 µM (active) and 15.3 µM (active)
14,N#CCCCl,inactive
15,COP(=S)(OC)Oc1ccc([N+](=O)[O-])cc1,35.6 µM (active) and 12.6 µM (active)
16,O=P(Oc1ccccc1)(Oc1ccccc1)Oc1ccccc1,6.3 µM (active) and 6.33 µM (active)
17,CC(C)C(=O)OCC(C)(C)C(OC(=O)C(C)C)C(C)C (stereo not given),inactive
18,O=C(O)C(F)(F)C(F)(F)C(F)(F)C(F)(F)C(F)(F)C(F)(F)C(F)(F)F,1.78 µM (active) and 2.51 µM (active)
19,CCC(C)c1cc([N+](=O)[O-])cc([N+](=O)[O-])c1O (stereo not given),inactive
20,CCN(CC)C(=O)/C(Cl)=C(\C)OP(=O)(OC)OC,inactive

row,SMILES,Potency
1,CCC(CC)Nc1c([N+](=O)[O-])cc(C)c(C)c1[N+](=O)[O-],32.1 µM (active) and 25.2 µM (active)
2,CCN(N=O)C(N)=O,inactive
3,CN(C)C(=O)Nc1ccc(Cl)cc1,inactive
4,O=C(NC(=O)c1c(F)cccc1F)Nc1ccc(Cl)cc1,inactive
5,CCOC(=O)C(C)OC(=O)c1cc(Oc2ccc(C(F)(F)F)cc2Cl)ccc1[N+](=O)[O-] (stereo not given),7.06 µM (active) and 7.1 µM (active)
6,CC(C)N(C(=O)SCC(Cl)=C(Cl)Cl)C(C)C,inactive and 31.7 µM (active)
7,CC(C)(OOC(C)(C)c1ccccc1)c1ccccc1,31.3 µM (active) and 31.7 µM (active)
8,c1ccc(P(c2ccccc2)c2ccccc2)cc1,12.9 µM (active) and 7.96 µM (active)
9,OCC(O)CO,inactive
10,CCCCCc1cc(O)cc(O)c1,11.3 µM (active) and 31.7 µM (active)
11,CCC(=O)O[C@H]1CC[C@H]2[C@@H]3CCC4=CC(=O)CC[C@]4(C)[C@H]3CC[C@]12C,25.2 µM (active) and 30.9 µM (active)
12,N#CC(Br)Br,inactive
13,CC(C)(c1cc(Cl)c(O)c(Cl)c1)c1cc(Cl)c(O)c(Cl)c1,35.6 µM (active) and 31.7 µM (active)
14,CCCCN(CCCC)N=O,inactive
15,CC1(C)C(C=C(Cl)Cl)C1C(=O)OC(C#N)c1cccc(Oc2ccccc2)c1 (stereo not given),5.64 µM (active) and 12.3 µM (active)
16,Oc1cc(Cl)ccc1Cl,inactive
17,CCc1cccc(CC)c1N(COC)C(=O)CCl,30.7 µM (active) and 39.9 µM (active)
18,O=[N+]([O-])c1ccc(O)c([N+](=O)[O-])c1,63.5 µM (active) and 39.9 µM (active)
19,CCC(C)(c1ccc(O)cc1)c1ccc(O)cc1,28.2 µM (active) and 22.4 µM (active)
20,O=c1oc2ccccc2c(O)c1C(CC(O)c1ccc(-c2ccc(Br)cc2)cc1)c1ccccc1 (stereo not given),3.37 µM (active) and 3.47 µM (active)
